# Experimental data from PubChem BioAssay AID652183 (National Center for Advancing Translational Sciences (NCATS), 2013).
# Records with an inconclusive call do not appear. Calls of active or inactive are those of the source. Calls come from the whole dose curve; as a rule, active = well fitted inhibition curve with a large enough effect; inconclusive = small, poorly fitted or top-dose-only effect; inactive = no such curve, though single readings can be large or run the other way.
# Assay: qHTS Assay for Lipid Storage Modulators: Differentiation Assay against Probe and Analogs
# Details: 3T3-L1 adipocyte differentiation, BODIPY lipid imaging, 8 d; series mostly up to 20 µM; activity change, negative = inhibition: at the top concentration
# Source text: Storing lipids as a reservoir for energy or the anabolism of elementary metabolites is a common feature of probably all cells and is conserved from bacteria to humans. The universal cellular lipid storage organelle is the so-called lipid storage droplet (LD). Although ubiquitous, LDs share a simple structure composed of a hydrophobic core that harbors the storage lipids, which is shielded by a droplet-specific phospholipid monolayer to which proteins are attached. The current model of LD biogenesis involves an incorporation of the lipid core into the membrane leaflets of the endoplasmic reticulum (ER) followed by a subsequent budding-like maturation of a LD, which ultimately pinches off. Once released, LD volume can increase by localized lipogenesis or fusion of existing droplets. Storage lipids are re-mobilized enzymatically by lipase activity. Lipase regulation in the adipocyte is heavily studied and involves multiple components including catecholamine signaling, the LD-associated proteins Perilipin and comparative gene identification-58 (CGI-58) and at least two lipases named hormone sensitive lipase (HSL) and adipocyte triglyceride lipase (ATGL). LD regulation outside of the adipocyte is poorly understood and only few components are known. However, there is an urgent need to learn more about ectopic fat depots as mislocalized storage of lipids, for example in the liver or muscle, is an eminent health problem associated with insulin resistance or the metabolic syndrome. We developed a laser-scanning cytometer assay to enable 1,536-well screening and combined the results of the small molecules screen with an RNAi database based on lipid storage. […] NIH Chemical Genomics Center [NCGC] MLPCN Grant: MH085686 Assay Submitter (PI): Mathias Beller, Max-Planck-Institut fur Biophysikalische Chemie
# 3T3L1 cells were obtained from ATCC (CL-173). Pre-adipocyte medium (PM-1), differentiation medium (DM-2) and after adipocyte medium (AM-1) were purchased from Zen-Bio (# PM-1-L1, DM-2-L1, AM-1-L1). 200 uL of PM-1containing 3,000 cells was dispensed into each well of a 96-well plate (Corning, #3340), and the assay plates were incubated at 37 °C, 95% humidity and 5% CO2 for 3-5 days. The differentiation of pre-adipocyte to adipocyte was induced by removing the pre-adipocyte medium and replacing with 200 uL of differentiation medium. 1 uL of compounds at different concentrations dissolved in differentiation medium were added to the assay plates, along with medium exchange for differentiation to test their effects on adipocyte differentiation. The final DMSO concentration was 0.5%.Triacsin C (Sigma-Aldrich T-4540), an inhibitor of long-chain fatty acyl CoA synthetase that blocks synthesis of triglycerides, was used as a positive control for lipid under-storage. […]
Structure (SMILES),"activity change, negative = inhibition",Potency
CCOc1ccc(CCNC(=O)c2cc3sccc3n2Cc2ccc(F)cc2F)cc1OCC,-77.8% (inactive),–
CCOc1ccc(CCNC(=O)c2cc3sccc3n2CCN(C)C)cc1OCC,-57.2% (inactive),–
CCOC(=O)C1CCN(C(=O)C2(NC(=O)Nc3ccccc3Cl)CCCC2)CC1,56% (inactive),–
CCOc1ccc(CCNC(=O)c2cc3ccccc3n2Cc2ccccn2)cc1OCC,–,12.6 µM (active)
